Test results reported in PubChem BioAssay (NCI).
About 79,000 compounds went through this panel and 15% of them were active in at least one assay; those are over-represented in the sample as a whole. Active and inactive are the calls of the source. Rule as the data show it: active = growth inhibition above about 70%; inactive = the rest.

Columns and labels:
[1] = NCI Yeast Anticancer Drug Screen. Data for the rad50 strain (AID 155);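 also: 0% = growth of vehicle-only cultures of the same strain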; conditions: S. cerevisiae rad50 strain growth inhibition, active compounds read high
Summary of the method: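 Compounds were tested on a yeast strain with an engineered DNA damage repair alteration; the reported value is growth inhibition normalised to vehicle treatment.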

[2] = NCI Yeast Anticancer Drug Screen. Data for the mec2-1 strain (AID 157); conditions: S. cerevisiae mec2-1 strain, active compounds read high
Summary of the method: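 Yeast mec2-1 mutant treated with compound. Readout: growth inhibition vs vehicle controls.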

[3] = NCI Yeast Anticancer Drug Screen. Data for the sgs1 mgt1 strain (AID 161);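 also: 0% = growth of cultures given vehicle only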; conditions: S. cerevisiae sgs1 mgt1 strain, active compounds read high
Summary of the method: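 Read-out: growth inhibition vs vehicle controls. Cells: mutant yeast strain deficient in DNA damage repair.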

[4] = NCI Yeast Anticancer Drug Screen. Data for the cln2 rad14 strain (AID 165);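 also: 0% = growth equal to vehicle treated cultures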; conditions: S. cerevisiae cln2 rad14 strain, active compounds read high
Summary of the method: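 cln2 rad14 yeast strain; compound exposure; growth inhibition read vs vehicle controls.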

[5] = NCI Yeast Anticancer Drug Screen. Data for the bub3 strain (AID 167); conditions: S. cerevisiae bub3 mutant strain, active compounds read high
Summary of the method: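 Growth of a checkpoint-deficient yeast mutant is measured after compound exposure. Values represent inhibition relative to vehicle.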

[6] = NCI Yeast Anticancer Drug Screen. Data for the mlh1 rad18 strain (AID 175); conditions: S. cerevisiae mlh1 rad18 strain growth inhibition, active compounds read high
Summary of the method: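 Yeast w/ defined DNA-repair lesions; compound exposure; growth vs vehicle controls → % inhibition.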

[7] = at 5.0 µM (retest, dose inferred, filed as 0.5)
[8] = at 50.0 µM (retest, dose inferred, filed as 5.0)

Measured: growth inhibition

Nc1c([N+](=O)[O-])cc(Cl)cc1[N+](=O)[O-]
active: [1]; [8] 84% | [1]; at 50.0 µM 73.8% | [2]; [8] 89% | [3]; [8] 98% | [3]; at 50.0 µM 94.2% | [5]; [8] 86% | [6]; [8] 97% | [6]; at 50.0 µM 78.3%
inactive: [1]; [7] 1% | [2]; [7] 0% | [2]; at 50.0 µM 63.8% | [3]; [7] 1% | [4]; [7] 1% | [4]; [8] 28% | [4]; at 50.0 µM -14.6% | [5]; [7] -3% | [5]; at 50.0 µM 64.7% | [6]; [7] 2%

COC(=O)C1=C(C(=O)OC)C2(OC(C)=O)c3ccccc3-c3ccccc3C12 (stereo not given)
active: [1]; [7] 72% | [1]; [8] 98% | [1]; at 50.0 µM 90.2% | [2]; [7] 92% | [2]; [8] 99% | [2]; at 50.0 µM 93.5% | [3]; [8] 98% | [3]; at 50.0 µM 91.6% | [4]; [7] 86% | [4]; [8] 99% | [4]; at 50.0 µM 89.6% | [5]; [7] 92% | [5]; [8] 98% | [5]; at 50.0 µM 90.2% | [6]; [7] 73% | [6]; [8] 99% | [6]; at 50.0 µM 91.2%
inactive: [3]; [7] 43%

NCCNCCNCCNCCN (tested in a mixture with another compound)
inactive: [1]; [7] 0% | [1]; [8] 1% | [2]; [7] -35% | [2]; [8] 0% | [2]; at 50.0 µM 25.8% | [3]; [7] 0% | [3]; [8] 2% | [3]; at 50.0 µM 52.9% | [4]; [7] 2% | [4]; [8] 4% | [4]; at 50.0 µM 35.8% | [5]; [7] -1% | [5]; [8] -5% | [6]; [7] 0% | [6]; [8] 2% | [6]; at 50.0 µM 62.5%
active: [1]; at 50.0 µM 90.3% | [5]; at 50.0 µM 80%

BrP(NC1CCCCCC1)(c1ccccc1)(c1ccccc1)c1ccccc1
active: [1]; [8] 97% | [1]; at 50.0 µM 98.5% | [2]; [8] 99% | [2]; at 50.0 µM 99.3% | [3]; [8] 98% | [3]; at 50.0 µM 99.2% | [4]; [8] 97% | [4]; at 50.0 µM 98.7% | [5]; [8] 98% | [5]; at 50.0 µM 99% | [6]; [8] 98% | [6]; at 50.0 µM 99%
inactive: [1]; [7] 43% | [2]; [7] 39% | [3]; [7] 47% | [4]; [7] 12% | [5]; [7] 25% | [6]; [7] 65%

C(=P(c1ccccc1)(c1ccccc1)c1ccccc1)[P+](c1ccccc1)(c1ccccc1)c1ccccc1.[Cl][Fe]([Cl])([Cl])[Br]
active: [1]; [7] 98% | [1]; [8] 99% | [1]; at 50.0 µM 99.5% | [2]; [7] 98% | [2]; [8] 99% | [2]; at 50.0 µM 99.5% | [3]; [7] 99% | [3]; [8] 99% | [3]; at 50.0 µM 99.5% | [4]; [7] 98% | [4]; [8] 99% | [4]; at 50.0 µM 99.2% | [5]; [7] 98% | [5]; [8] 99% | [5]; at 50.0 µM 99.5% | [6]; [7] 99% | [6]; [8] 99% | [6]; at 50.0 µM 99.4%

O=C1C(F)=C(N2CC2)C(=O)C(N2CCOCC2)=C1N1CC1
active: [1]; [7] 94% | [1]; [8] 98% | [1]; at 50.0 µM 90% | [2]; [7] 99% | [2]; [8] 98% | [2]; at 50.0 µM 89.8% | [3]; [7] 98% | [3]; [8] 98% | [3]; at 50.0 µM 89.8% | [4]; [7] 98% | [4]; [8] 96% | [4]; at 50.0 µM 84.5% | [5]; [7] 99% | [5]; [8] 97% | [5]; at 50.0 µM 91.9% | [6]; [7] 97% | [6]; [8] 97% | [6]; at 50.0 µM 92%

O=C1C=CC(=O)C(Cl)=C1
active: [1]; [8] 96% | [1]; at 50.0 µM 92.2% | [2]; [8] 73% | [2]; at 50.0 µM 96% | [3]; [8] 98% | [3]; at 50.0 µM 96.2% | [4]; at 50.0 µM 91.4% | [5]; [8] 97% | [5]; at 50.0 µM 95% | [6]; [8] 98% | [6]; at 50.0 µM 95.5%
inactive: [1]; [7] 10% | [2]; [7] 3% | [3]; [7] 10% | [4]; [7] 6% | [4]; [8] 56% | [5]; [7] 16% | [6]; [7] 5%

O=C1c2ccccc2CCC1Br (stereo not given)
active: [1]; [8] 99% | [1]; at 50.0 µM 99% | [2]; [8] 99% | [2]; at 50.0 µM 99.1% | [3]; [8] 98% | [3]; at 50.0 µM 99.2% | [4]; [8] 99% | [4]; at 50.0 µM 98.6% | [5]; [8] 99% | [5]; at 50.0 µM 98.7% | [6]; [8] 99% | [6]; at 50.0 µM 99%
inactive: [1]; [7] -20% | [2]; [7] 11% | [3]; [7] -3% | [4]; [7] -18% | [5]; [7] -27% | [6]; [7] -13%

[CH3][Sn]([CH3])([Br])[Br].c1ccc(-c2nnc(-c3ccccn3)nc2-c2ccccc2)cc1
inactive: [1]; [7] -3% | [1]; at 50.0 µM 20.4% | [2]; [7] -16% | [2]; [8] 58% | [2]; at 50.0 µM 32.9% | [3]; [7] -9% | [3]; [8] 53% | [3]; at 50.0 µM 16.4% | [4]; [7] -17% | [4]; at 50.0 µM 11.8% | [5]; [7] -4% | [5]; at 50.0 µM -3.3% | [6]; [7] -23% | [6]; [8] 47% | [6]; at 50.0 µM 23.8%
active: [1]; [8] 80% | [4]; [8] 90% | [5]; [8] 87%

IC(I)=C(I)I
active: [1]; [7] 98% | [1]; [8] 93% | [1]; at 50.0 µM 88.5% | [2]; [7] 100% | [2]; [8] 96% | [2]; at 50.0 µM 92.2% | [3]; [7] 99% | [3]; [8] 96% | [3]; at 50.0 µM 91.9% | [4]; [7] 99% | [4]; [8] 96% | [4]; at 50.0 µM 90.8% | [5]; [7] 100% | [5]; [8] 95% | [5]; at 50.0 µM 90% | [6]; [7] 99% | [6]; [8] 91% | [6]; at 50.0 µM 90.1%
